“And” between values parts separate entries of the source, which are not always exact repeats. Identical values can stand only once. In all, about 5,500 compounds went through this assay and about 2,000 (36%) were called active. About 18% were inconclusive and are not listed. Rule as the data show it: active = normalized growth mostly below about 0.91 (no sharp cut-off); inconclusive = no clear call, values can overlap the other calls; inactive = mostly above about 0.92. The list shows a part of the results.
Test: chemical genetic growth profiling, strain panel (AID 1159580);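 also: tested at 20 µM; growth read once vehicle control cultures reached saturation at 30 °C; 1 = growth at the plate median or of vehicle wells; lower values mean less growth of the strain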
Conditions: S. cerevisiae deletion strains, growth OD

Measured: normalized growth

CC1=C2CCC3C(CC[C@]4(C)C(=O)CCC34)[C@@]2(C)CCC1=O (some centres not stated)
active: locus YAL021C, strain ccr4, active compounds read low 0.899 | locus YBR021W, strain FUR4, active compounds read low 0.798 | locus YDL192W, strain arf1, active compounds read low 0.916 | locus YDR137W, strain rgp1, active compounds read low 0.693 | locus YDR195W, strain ref2 1.15 [resistant] | locus YDR392W, strain spt3, active compounds read low 0.565 | locus YDR502C, strain sam2, active compounds read low 0.895
inactive: locus YAL013W, strain DEP1, active compounds read low 0.961 | locus YAL026C, strain drs2, active compounds read low 0.978 | locus YAL030W, strain snc1, active compounds read low 0.993 | locus YBL061C, strain skt5, active compounds read low 0.997 | locus YBR009C, strain hhf1, active compounds read low 0.956 | locus YBR023C, strain chs3, active compounds read low 0.977 | locus YBR171W, strain sec66, active compounds read low 0.977 | locus YBR229C, strain ROT2, active compounds read low 0.981 | locus YBR231C, strain swc5, active compounds read low 1.04 | locus YBR279W, strain paf1, active compounds read low 0.972 | locus YCL011C, strain gbp2, active compounds read low 0.968 | locus YCL016C, strain dcc1, active compounds read low 0.947 | locus YCL029C, strain bik1, active compounds read low 0.969 | locus YCL061C, strain MRC1, active compounds read low 0.967 | locus YCL069W, strain vba3, active compounds read low 0.983 | locus YCR088W, strain abp1, active compounds read low 1.01 | locus YDL005C, strain med2, active compounds read low 0.993 | locus YDL035C, strain GPR1, active compounds read low 0.922 | locus YDL040C, strain nat1, active compounds read low 0.999 | locus YDL074C, strain BRE1, active compounds read low 0.915 | locus YDL101C, strain DUN1, active compounds read low 0.986 | locus YDL134C, strain PPH21, active compounds read low 0.981 | locus YDL185W, strain tfp1, active compounds read low 0.962 | locus YDR001C, strain nth1, active compounds read low 0.997 | locus YDR069C, strain doa4, active compounds read low 1 | locus YDR101C, strain arx1, active compounds read low 0.982 | locus YDR150W, strain NUM1, active compounds read low 0.986 | locus YDR159W, strain sac3, active compounds read low 0.998 | locus YDR162C, strain NBP2, active compounds read low 0.842 | locus YDR297W, strain sur2, active compounds read low 0.995 | locus YDR318W, strain mcm21, active compounds read low 0.941 | locus YDR334W, strain swr1, active compounds read low 1.01 | locus YDR335W, strain msn5, active compounds read low 0.961 | locus YDR388W, active compounds read low 0.946 | locus YEL003W, strain gim4, active compounds read low 0.971 | locus YEL037C, strain rad23, active compounds read low 0.985 | locus YEL061C, strain CIN8 (second series), active compounds read low 0.992 | locus YEL061C, strain CIN8, active compounds read low 0.967 | locus YER015W, strain faa2, active compounds read low 0.964 | locus YER016W, strain bim1, active compounds read low 0.991 | locus YER110C, active compounds read low 0.957 | locus YER111C, strain swi4, active compounds read low 0.989 | locus YER155C, strain BEM2 (second series), active compounds read low 0.904 | locus YER155C, strain BEM2, active compounds read low 0.997 | locus YER167W, strain BCK2, active compounds read low 0.931 | locus YFR010W, strain ubp6, active compounds read low 1.02 | locus YGL078C, strain dbp3, active compounds read low 0.947 | locus YGL086W, strain mad1, active compounds read low 0.936 | locus YGL167C, strain pmr1, active compounds read low 0.963 | locus YGL173C, strain kem1, active compounds read low 1 | locus YGL227W, strain vid30, active compounds read low 1.01 | locus YGL240W, strain doc1, active compounds read low 0.941 | locus YGL248W, strain PDE1, active compounds read low 0.981 | locus YGL253W, strain hxk2, active compounds read low 0.979 | locus YGR078C, strain PAC10, active compounds read low 0.959 | locus YGR135W, strain pre9, active compounds read low 0.902 | locus YGR229C, strain SMI1, active compounds read low 0.962 | locus YGR252W, strain gcn5, active compounds read low 0.836 | locus YHR013C, strain ard1, active compounds read low 0.943 | locus YHR027C, strain rpn1, active compounds read low 0.995 | locus YHR030C, strain SLT2, active compounds read low 0.975 and 0.95 | locus YHR079C, strain IRE1 (second series), active compounds read low 0.986 | locus YHR079C, strain IRE1, active compounds read low 0.941 | locus YHR094C, strain hxt1, active compounds read low 0.984 | locus YHR129C, strain ARP1, active compounds read low 0.991 | locus YHR142W, strain chs7, active compounds read low 0.92 | locus YHR200W, strain rpn10, active compounds read low 0.955 | locus YIL066C, strain RNR3, active compounds read low 0.937 | locus YIL073C, strain SPO22, active compounds read low 0.861 | locus YIL125W, strain kgd1, active compounds read low 0.971 | locus YIR030C, strain dcg1, active compounds read low 0.971 | locus YJL092W, strain hpr5, active compounds read low 0.992 | locus YJL095W, strain BCK1 (second series), active compounds read low 0.992 | locus YJL095W, strain BCK1, active compounds read low 0.889 and 0.943 | locus YJL115W, strain asf1, active compounds read low 0.985 | locus YJL129C, strain trk1, active compounds read low 0.93 | locus YJL134W, strain LCB3, active compounds read low 0.983 | locus YJL154C, strain vps35, active compounds read low 0.993 | locus YJL164C, strain tpk1, active compounds read low 0.938 | locus YJL166W, strain qcr8, active compounds read low 0.963 | locus YJL168C, strain set2, active compounds read low 0.978 | locus YJL187C, strain SWE1 (second series), active compounds read low 0.985 | locus YJL187C, strain SWE1, active compounds read low 0.989 | locus YJR043C, strain POL32, active compounds read low 0.99 | locus YJR066W, strain TOR1, active compounds read low 0.852
